Screening data from PubChem.
HT1080-NT tox: kills 2HG-producing HT-1080-NT fibrosarcoma cells | HT-1080-NT fibrosarcoma viability, CellTiter-Glo ATP luminescence, 48 h | Potency, µM (titrated, usually from 46.1 µM), for the others: at the top dose activity, negative = less viability, most hits filed as cytotoxic | 1.6% of 360,000 active | AID 686970;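 also: NT is the 2HG producing partner of a matched IDH1 knockdown line; 0% = DMSO-treated cells and -100% = media-only wells without cells; nearly all actives have a fitted effect of over 55% in size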
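Luminescent CellTiter-Glo readout after 48 hours of compound exposure at 37 degrees C defined viability of HT-1080-NT cells. Activity was normalized to DMSO wells and cell-free media wells; concentration-response curves were fitted and assigned curve classes.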
KB-V1 cytotox: KB-V1 MDR subline cytotoxicity. 3.4% of 400,000 active. Potency, µM (highest dose often 46.1 µM), usual class: cytotoxic. KB-V1 MDR cells viability, CellTiter-Glo, 72 h; also: nearly all actives have a fitted effect of over 60% in size
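KB-V1 MDR subline cells in DMEM (phenol-red free, 10% FBS) exposed to compounds in qHTS concentration series for 72 h at 37 degrees C. Viability read by CellTiter-Glo luminescence; concentration-effect curves fitted after normalization and correction.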
KB-3-1 tox: kills parental KB-3-1 adenocarcinoma cells | KB-3-1 viability, CellTiter-Glo ATP luminescence, 72 h | Potency, µM (top dose mostly 46.1 µM), usual class: cytotoxic | 1.4% of 400,000 active | AID 1347075; also: nearly all actives have a fitted effect of over 60% in size
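Cytotoxicity in the drug-sensitive parental line KB-3-1 was scored as loss of CellTiter-Glo luminescence following 72 h incubation with compound. Values come from curve fitting of normalized concentration-response data.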
HT1080 IDH1KD tx: HT-1080 IDH1 knockdown cell toxicity (counter line); HT-1080 IDH1 knockdown viability, ATP luminescence, 48 h; Potency, µM (top dose mostly 46.1 µM), inactives show at the top dose activity, negative = toxicity, usual class: cytotoxic; 2% of 360,000 active; AID 686971;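 also: 0% = DMSO wells and -100% = cell-free medium wells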
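Knockdown cells (IDH1KD HT-1080) received compounds 2 h after plating at 750 cells/well and were kept 48 h at 37 °C in 5% FBS RPMI. A CellTiter-Glo luminescence read gave % activity for curve fitting.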
TDP1 cell CPT: growth inhibition of DT40 Tdp1-/-;hTDP1 cells with camptothecin (screen for TDP1 inhibitors). chicken DT40 Tdp1-/-;hTDP1 cells + 20 nM CPT, ATP luminescence, 48 h. Potency, µM (top dose mostly 46.2 µM), for inactives: top-dose activity change, negative = growth inhibition, most hits filed as inhibitors. AID 686979. 12% of 420,000 active; also: nearly all actives have a fitted effect of over 55% in size
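Cell growth measured by CellTiter-Glo luminescence after a minimum 48 h, 37 C compound exposure with 20 nM CPT in Tdp1-knockout DT40 cells stably expressing hTDP1, seeded 400/well; qHTS titration format.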
DT40 TDP1 no CPT: qHTS for Inhibitors of human tyrosyl-DNA phosphodiesterase 1 (TDP1): qHTS in cells in absence of CPT; DT40 Tdp1-/- hTDP1 cells, no CPT, ATP luminescence, 48 h; Potency, µM (titrated, usually from 46.2 µM), for inactives: at the top dose activity change, negative = growth inhibition, most hits filed as inhibitors; 15% of 420,000 active; AID 686978, 2013; also: nearly all actives have a fitted effect of over 55% in size
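Chicken DT40 Tdp1-/- cells stably complemented with human TDP1 were seeded at 400 cells/well with DMSO in place of 20 nM camptothecin. After compound pinning, cells grew at least 48 hr at 37 °C; viability read by CellTiter-Glo luminescence.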
* = called active by the depositor; i = inactive; u = inconclusive; x = no result shown; [ ] = remark or other dose. An excerpt weighted towards active compounds, which were near 19% of everything screened. Calls follow the shape of the dose curve; as a rule, active = well fitted curve in the direction sought with a large enough effect; inconclusive = small, poorly fitted or top-dose-only effect, or another doubt; inactive = no such curve, though single readings can be large; an effect the other way counts as inactive or inconclusive. Unless noted, % is scaled to controls: 0 for no effect and ±100 for the full control effect; potency is read from the fitted curve at half-maximal effect.

SMILES | HT1080-NT tox | KB-V1 cytotox | KB-3-1 tox | HT1080 IDH1KD tx | TDP1 cell CPT | DT40 TDP1 no CPT
COc1ccc(C2(c3ccc(OC)cc3)NC(=O)N(CC(=O)N(C)C)C2=O)cc1 | -1.4% | i | i | 0.5% | 0.1% | -8.8%
CCOC(=O)C1CCN(S(=O)(=O)c2ccc3c(c2)CC(C)N3C(=O)C2CCC2)CC1 (configuration not stated) | -16.4% | i | i | 0.1% | -25.2% | u
COc1cccc(C2c3c(-c4ccccc4O)n[nH]c3C(=O)N2Cc2ccco2)c1 (configuration not stated) | -5.8% | i | i | -12.9% | u | u
CCOC(=O)CC(=O)CSc1ncnc2c1oc1ccccc12 | -10.6% | i | i | -7.1% | -22.2% | -22.4%
COc1cc(OC)c(C2Nc3c(C)cccc3-c3cc(C)nn32)cc1OC (configuration not stated) | x | i | i | x | u | u
Cc1ccc(NS(=O)(=O)c2cccc(C(=O)N/N=C/c3c(C)nn(-c4ccccc4)c3N3CCCC3)c2)c(C)c1 | 1.3% | u | i | 5.9% | u | u
CCn1c(COc2ccccc2Cl)nnc1SCC(=O)Nc1ncccc1C | 2.3% | u | i | 7.3% | -8.9% | 0.5%
O=C(Nc1ccccc1O)c1ccc(Cl)cc1 | u | i | u | -24.5% | 16.4µM* | 23.1µM*
CC1CCN(C(=O)c2ccc(CSc3nc4ccncc4n3Cc3ccc(F)cc3)cc2)CC1 | -5.3% | i | u | -13.1% | 23.1µM* | u
O=C(Nc1ccc(N2CCN(C(=O)c3cccs3)CC2)cc1)c1ccc(Br)o1 | 10.8% | i | i | 16.1% | u | u
COCCCn1c(-c2ccc(S(=O)(=O)N3CCOCC3)cc2)csc1=Nc1ccccc1 | -2.3% | i | u | -15.1% | 18.4µM* | 14.6µM*
COc1ccc(-c2nn(-c3ccccc3)cc2/C=N/NC(=S)NC(C)C)cc1OC | 3.3% | u | i | -7.0% | 23.1µM* | 18.4µM*
O=C(O)c1ccc(S(=O)(=O)NCC2CCCCC2)cc1 | 3.8% | i | i | 13.4% | 5.2% | -8.2%
Cc1nn(-c2ccccc2)nc1C(=O)Nc1ccc2c(c1)OCCO2 | -1.4% | i | i | 3.8% | -24.8% | -9.4%
COc1cccc(CSc2nc3n(n2)C(CC(C)C)C(C(=O)Nc2ccccc2OC)=C(C)N3)c1 (configuration not stated) | x | i | i | x | 18.4µM* | 13µM*
CCOc1ccc2nc(N3CCCC(C(=O)NC4CCCC4)C3)sc2c1 (configuration not stated) | u | u | u | 2.9% | u | 20.6µM*
CC1=C(c2ccc(F)cc2)S(=O)(=O)NC1=NCc1ccccc1F | x | i | i | x | u | u
N=c1oc2ccc(Br)cc2cc1C(=O)NC1CCCCCC1 | -0.2% | i | i | 9.1% | 16.4µM* | 9.2µM*
COc1cc2c(cc1NC(=O)COC(=O)[C@@H](NC(=O)c1ccccc1)C(C)C)oc1ccccc12 | -13.7% | 9.2µM* | i | -3.5% | u | u
Cc1nc(N2CCN(c3ccccc3)CC2)[nH]c(=O)c1C | 15.2% | i | i | u | -5.2% | u
COc1ccc(S(=O)(=O)N(CC(=O)NCc2ccncc2)Cc2ccccc2)cc1 | 5.9% | u | i | 2.7% | u | 11.6µM*
CCCCOc1ccc(N(CC(=O)NC2CCCCC2)C(=O)CCC(=O)Nc2ccccn2)cc1 | 3.2% | i | i | 0.1% | -29.4% | -15.4%
O=C(NCc1ccco1)c1cnn2c(C(F)(F)F)cc(-c3ccccc3)nc12 | -13.2% | i | i | -3.3% | u | u
Cc1ccc(-c2nnc3ccc(SCC(=O)NCc4ccco4)nn23)cc1 | -15.7%[9.24 µM] | u | i | -18.5% | u | -9.9%
CN1CCN(C(=S)c2ccc(-c3cc(Cl)ccc3Cl)o2)CC1 | -9.9% | i | i | -3.8% | u | u
SMILES | HT1080-NT tox | KB-V1 cytotox | KB-3-1 tox | HT1080 IDH1KD tx | TDP1 cell CPT | DT40 TDP1 no CPT
O=C(COc1ccc(Cl)cc1Cl)c1ccc[nH]1 | 19.7% | i | u | 19.8% | -18.2% | -13.7%
COC(=O)c1cc(=O)n(-c2ccc(F)cc2)c(=Nc2ccc(F)cc2)s1 | u | u | u | u | 6.51µM* | 6.51µM*
CC1=CC(C)(C)[N+](C)=CN1c1ccccc1 | 1.5% | i | i | 25.2% | -4.6% | u
CCCC(=O)N1CCN(c2nc3ccc(F)cc3s2)CC1 | x | x | x | x | 14.6µM* | 11.6µM*
CCOc1ccc2[nH]c(=O)c(CN(Cc3cccs3)Cc3nnnn3C(C)(C)C)cc2c1 | u | 20.6µM* | i | u | 20.6µM* | 15.8µM*
CCOC(=O)c1c(C)oc2ccc(N(C(=O)c3ccncc3)S(=O)(=O)c3ccc(F)cc3C)cc12 | x | u | i | x | u | 23.1µM*
COc1ccc(N2CCN(c3ccc(NC(=O)C4CCCCC4)cc3C#N)CC2)cc1 | 12.0% | i | i | 2.9%[9.24 µM] | -26.7% | 3.2%
CC(=O)c1ccc(NC(=O)C2CCN(c3nnc(C)c4c(C)n(-c5ccccc5)nc34)CC2)cc1 | x | i | i | x | 14.6µM* | 20.6µM*
Cc1cc(NC(=O)C(C)SCC(=O)Nc2cc(C(F)(F)F)ccc2N2CCOCC2)no1 (configuration not stated) | -1.2% | i | i | 5.5% | 9.7% | u
COc1ccc(OCCSc2nnc(C(C)NC(=O)c3ccccc3F)n2C)cc1 (configuration not stated) | 17.0% | u | i | 4.0% | -18.4% | -1.3%
CS(=O)(=O)c1ccc2nc(NC(=O)Nc3ccc(Cl)c(Cl)c3)sc2c1 | u | i | i | -4.0% | u | 9.2µM*
CN(C)CCNC(=O)c1cccc(-c2cnc3c(NC=O)cc(-c4cc(F)c(F)c(F)c4)cn23)c1 | u | i | i | 18.4µM* | 4.11µM* | 3.26µM*
Cc1nn2c(=O)cc(COc3ccc(/C=C(\C#N)C(=O)Nc4ccccc4)cc3Cl)nc2s1 | x | u | i | x | -10.1% | 20.6µM*
CCn1c2ccccc2c2cc(CN3CCOc4ccc(C(O)c5cccnc5)cc4C3)ccc21 (configuration not stated) | x | x | x | x | u | 25.9µM*
